PubChem BioAssay (NCATS)
Results filed as inconclusive are left out. Active and inactive are the calls of the source. The call rests on the fitted dose curve; in most records, active means well fitted inhibition curve with a large enough effect; inconclusive means small, poorly fitted or top-dose-only effect; inactive means flat fitted curve, though single readings scatter.

Test system: CRL-7250
Assay: qHTS assay to identify novel small-molecules to repurpose for Merkel cell carcinoma treatment (AID 1296009); further: nearly all actives have a fitted effect of over 60% in size
Conditions: MCC and control cell lines, CellTiter-Glo viability, 72 h; series mostly up to 92 µM; activity change, negative = cytotoxicity: at the top concentration
In short: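 Luminescence from CellTiter-Glo, read 10 min after addition at room temperature, reported viability following a 72 hr, 37 degree celsius treatment with NPC or MIPE compounds in titration; values normalized to plate controls.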

SMILES	outcome
C[C@@H]1O[C@@H](O[C@H]2[C@H](O)[C@@H](O)[C@H](OC[C@H]3O[C@@H](OC(=O)[C@]45CCC(C)(C)C[C@H]4C4=CCC6[C@@]7(C)CC[C@H](O[C@@H]8OC[C@H](O)[C@H](O[C@@H]9O[C@H](CO)[C@@H](O)[C@H](O)[C@H]9O)[C@H]8O)[C@@](C)(CO)C7CC[C@@]6(C)[C@]4(C)CC5)[C@H](O)[C@@H](O)[C@@H]3O)O[C@@H]2CO)[C@H](O)[C@H](O)[C@H]1O (stereo partly drawn)	inactive [at 9.27 µM]
C[C@]1(O)CC[C@@H]2C(C(=O)O)=CO[C@@H](O[C@@H]3O[C@H](COC(=O)/C=C/c4ccc(O)c(O)c4)[C@@H](O)[C@H](O)[C@H]3O)[C@@H]21	inactive [at 17.4 µM]
C[C@@H]1CC[C@]2(C)C(C[C@@H](O)[C@H](O)[C@]23CO3)[C@@]1(C)CCc1ccoc1 (stereo partly drawn)	inactive
Cc1onc(-c2ccccc2Cl)c1C(=O)N(C)c1ccc(Cl)cc1	inactive
C=C1CCC2C(C)(C)CC(=O)CC2(C)C1CCC(C)CCOC(C)=O (stereo not drawn)	inactive
Cc1occc(=O)c1O[C@@H]1O[C@H](COC(=O)CC(C)(O)CC(=O)O)[C@@H](O)[C@H](O)[C@H]1O (stereo partly drawn)	inactive [at 17.4 µM]
CC1OC(OC2C(CO)OC(OCC3OC(OC(=O)C45CCC(C)(C)CC4C4=CCC6C7(C)CCC(OC8OC(C(=O)O)C(O)C(OC9OC(CO)C(O)C(O)C9O)C8O)C(C)(C)C7CCC6(C)C4(C)CC5)C(O)C(O)C3O)C(O)C2O)C(O)C(O)C1O (stereo not drawn)	inactive [at 9.27 µM]
C=Cc1cc2oc(-c3ccc(O)c(F)c3)nc2cc1O	inactive
